Data reported in PubChem BioAssay AID686978 (National Center for Advancing Translational Sciences (NCATS), 2013).
Screen size: about 420,000 compounds; about 64,000 (15%) were called active. Another 27% or so got no clear call; they are omitted. Calls come from the whole dose curve; as a rule, active = well fitted inhibition curve with a large enough effect; inconclusive = small, poorly fitted or top-dose-only effect; inactive = flat fitted curve, though single readings scatter. A selection follows. Entries that show only a call come without a potency.

Assay: qHTS for Inhibitors of human tyrosyl-DNA phosphodiesterase 1 (TDP1): qHTS in cells in absence of CPT; note: nearly all actives have a fitted effect of over 55% in size
Settings: DT40 Tdp1-/- hTDP1 cells, no CPT, ATP luminescence, 48 h; activity change, negative = growth inhibition: at 46.2 µM (top of the series)
Summary of the method: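 Chicken DT40 Tdp1-/- cells stably complemented with human TDP1 were seeded at 400 cells/well with DMSO in place of 20 nM camptothecin. After compound pinning, cells grew at least 48 hr at 37 °C; viability read by CellTiter-Glo luminescence.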
Potency is the fitted concentration of half-maximal effect.

SMILES | Potency
COc1cc(OC)c(N2CC(C(=O)Nc3cc(Cl)ccc3N3CCOCC3)CC2=O)cc1Cl (centres undefined) | 3.66 µM (active)
CCN1CCN(C(=O)CSc2ccc(C)cc2)CC1 | inactive
CO/N=C/CC(=O)c1ccc(OC)cc1 | inactive
Cc1nnc(NC(=O)CCC(=O)N2CCC(C)CC2)s1 | inactive
Cc1onc(C(=O)Nc2ccc3c(c2)OCO3)c1[N+](=O)[O-] | inactive
CCc1n[nH]c(=S)n1/N=C/c1c[nH]c2ccc(Br)cc12 | 18.4 µM (active)
Cn1c(CCC(=O)Nc2ccccc2F)nnc1SCC(=O)Nc1ccccc1Cl | inactive
CCn1c(-c2ccncc2)n[nH]c1=S | inactive
Cn1ccs/c1=N\S(=O)(=O)c1ccc(C(C)(C)C)cc1 | inactive
CSCCC(NC(=O)COc1ccccc1)C(=O)OCc1ccc(Cl)cc1 (centres undefined) | inactive
CCOC(=O)c1cc(-c2sc(NC(=O)c3ccccc3)nc2C)n(Cc2ccccc2)n1 | 18.4 µM (active)
COc1ccccc1CNC(=O)CCCNS(=O)(=O)c1cccc2nsnc12 | inactive
COc1cccc(C(=O)c2cc3ccc(O)cc3oc2=O)c1 | inactive
Cc1cc(C)cc(OCC(=O)NC(C)c2ccccc2)c1 (centres undefined) | inactive
Cc1ccc(S(=O)(=O)c2cc3c(=O)n4cccc(C)c4nc3n(CCc3ccccc3)c2=N)cc1C | inactive
Cc1ccc(N(C)C(=O)C2CCN(S(=O)(=O)c3ccc4c(c3)CCCN4C(=O)C3CCC3)CC2)cc1 | 16.4 µM (active)
CCNCCCNCCCNCCCNCC | 3.76 µM (active)
O=C(CSc1nncs1)NC1CCCc2ccccc21 (centres undefined) | inactive
COc1ccc(C2CC(c3ccccc3)=NN2C(=O)CSc2nccc(=O)[nH]2)cc1 (centres undefined) | inactive
Cc1nn(-c2ccccc2)c(NC(=O)c2cccs2)c(-c2ccc(Cl)cc2)c1=O | inactive
O=C(CN1CCOC1=O)N1CCCC(Nc2ccc(F)c(F)c2)C1 (centres undefined) | inactive
CCCc1c2oc(C(=O)O)cc(=O)c2cc2c(=O)cc(C(=O)O)n(CC)c12 | inactive

SMILES | Potency
Cc1cccc(C(=O)OCC(=O)Nc2sccc2C(N)=O)c1C | inactive
CCCCn1c(N)c(N2CCOCC2)c(=O)n(CC(=O)NCCc2ccccc2)c1=O | inactive
CCc1nonc1NC(=O)c1oc2ccc(Cl)cc2c1C | inactive
O=C(CC(c1ccccc1)c1cc(Cl)ccc1O)NCCN1CCOCC1 (centres undefined) | inactive
CCOC(=O)CSc1nc2c(sc(=S)n2CCc2ccccc2)c(=O)n1Cc1ccco1 | 16.4 µM (active)
CCCC(=O)NC(C)C(c1cccs1)N1CCN(c2ccccc2)CC1 (centres undefined) | inactive
Cc1ccnc(Nc2nc3ccccc3s2)n1 | inactive
COc1ccc(N2CC(C(=O)NCCS(=O)(=O)N3CCN(c4ccccc4)CC3)CC2=O)cc1 (centres undefined) | inactive
CCn1c2ccccc2c2cc(NC(=O)CNC)ccc21 | inactive
CCOc1cc(C2C(C(=O)c3ccco3)=C(O)C(=O)N2Cc2ccccc2)ccc1O (centres undefined) | inactive
Cc1ccc(-n2ncc3c(=O)n(-c4ccc(C)c(C)c4)c(-c4ccco4)nc32)cc1 | 18.4 µM (active)
CSc1nc(Nc2ccc(F)cc2)cc(-c2ccccc2)n1 | 23.1 µM (active)
CCn1c(CSc2nncn2-c2ccc(OC)cc2)nc2cc(S(=O)(=O)N(C)C)ccc21 | inactive
CCN1CCN(Cc2nc3c(c(=O)n(C)c(=O)n3C)n2CC(=O)c2ccccc2)CC1 | inactive
COC(=O)c1ccccc1NC(=O)C1CCN(C(=O)N2CCOc3ccccc32)CC1 | 23.1 µM (active)
Cc1ccc(S(=O)(=O)N2C[C@@H]3CCCC[C@@H]3[C@@H](C)[C@H]2c2cn(Cc3ccccc3)c3ccc(F)cc23)cc1 | 6.51 µM (active)
O=C(O)CCCC(=O)Nc1ccc(Oc2cccc(C(F)(F)F)c2)nc1 | inactive
CC1(C)Cc2ccccc2-c2c[nH]c(=O)n21 | inactive
CC(=O)Nc1ccc(NS(=O)(=O)c2ccc3c(c2)NC(=O)CC(=O)N3)cc1 | inactive
COC(=O)c1cc(C)sc1NC(=O)CC1Nc2ccccc2NC1=O (centres undefined) | inactive
O=C(CCNS(=O)(=O)c1ccccc1C(F)(F)F)Nc1ccncc1 | inactive
CCOc1ccc(C(=O)Nc2nccs2)cc1[N+](=O)[O-] | inactive

SMILES | Potency
CCc1ccc(CN2C(=O)c3ccccc3C2C(=O)NCC2CCCO2)cc1 (centres undefined) | inactive
Cc1cc(/C=C2\SC(=Nc3ccc(N4CCOCC4)cc3)N(C)C2=O)c(C)n1-c1cccnc1 | inactive
COc1ccc(/C=C(\NC(=O)c2ccc(OCC(C)C)cc2)C(=O)OCc2ccco2)cc1 | 16.4 µM (active)
CCOC(=O)C1(C)CCCN(C(=O)c2ccc(F)c(Cl)c2)C1 (centres undefined) | 20.6 µM (active)
O=c1[nH]nc(Cc2ccccn2)c2ccccc12 | inactive
Cc1ccccc1NC(=O)CSc1ccc2nnc(-c3ccccn3)n2n1 | inactive
Cc1[nH]c2ccccc2c1C(=O)CN1CCCC(C)C1 (centres undefined) | inactive
CCN(CC)CCNC(=O)c1cc(S(C)(=O)=O)ccc1OC | inactive
CN(C)c1ccc(NC(=O)CSc2n[nH]c(-c3ccco3)n2)cc1 | inactive
Cc1ccc(CNS(=O)(=O)CCNC(=O)c2ccccc2)cc1 | inactive
Cc1ccc(S(=O)(=O)NCc2csc(C)n2)c(C)c1 | inactive
CCOC(=O)[C@]12CCCC=C1N(CCC1=CCCCC1)C(=O)[C@H](CC(=O)NCCCOC)C2 | 20.6 µM (active)
CCOC(=O)c1sc(N)c(C#N)c1COC(=O)C1=COCCO1 | inactive
CCOC(=O)COc1cc(O)c2c(=O)cc(-c3ccccc3)oc2c1 | inactive
NC(=O)c1ncn([C@@H]2O[C@H](CN=C3NS(=O)(=O)c4ccccc43)[C@@H](O)[C@H]2O)n1 | inactive
Brc1cnc(N2CCCC2)nc1N1CCCCC1 | inactive
COc1ccccc1C(=O)OCC(=O)NCCNC(=O)COC(=O)c1ccccc1OC | inactive
CCOC(=O)C1CCCN(C(=O)Cn2ncc3c(=O)oc4ccc(C)cc4c32)C1 (centres undefined) | inactive
O=C1Nc2c(Br)cc(Br)cc2C1(O)N1CCOCC1 (centres undefined) | 3.66 µM (active)
CCSC1=NCCN1C(=O)c1ccc(S(=O)(=O)N(CC)CC)cc1 | inactive
